In all, about 1,200 compounds went through this assay and about 400 (33%) were called active. The list is a sample of the results. Results with a measured potency or affinity are listed apart. Unmarked numbers belong to inactive results. The rule behind the calls is not given here.
Assay: mammalian cell cytotoxicity, dose response, cytotoxicity control (AID 434958);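 note: cells exposed to compound for 72 hours before readout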
Conditions: cytotoxicity counter-screen; series mostly up to 40 µM; viability: at the top concentration

Point of comparison: `CCOC(=O)c1c(C)oc2c1c(CN1CCN(C(=O)OCC)CC1)c(O)c1ccccc12`, “viability” value 86.2%. Against it:
- CCOC(=O)c1ccc(N2CN(CCc3ccccc3)CNC2=S)cc1 — higher, 94.3%
- CC(C)(C)c1nnc2sc(SCC(=O)c3cccs3)nn2c1=O — higher, 101%
- CCCn1nc(NC(=O)c2ccco2)c2cc3cc(C)ccc3nc21 — higher, 90.7%
- CNC(=O)COC(=O)c1ccccc1NC(=O)c1ccco1 — higher, 89.6%
- COc1ccc(NC(=O)CCc2ccccc2)cc1NC(=O)c1ccco1 — lower, 85.7%
- C=CCOc1ccc(C2N3CC4(C)CN2CC(CCC)(C3)C4=O)cc1 (stereo not given) — higher, 97.2%
- CC(C(=O)Nc1nc2ccccc2[nH]1)N1C(=O)C2CC=CCC2C1=O (stereo not given) — higher, 99.8%
- CCC(=O)NC(=S)Nc1ccc(-c2nc3ccccc3s2)cc1 — higher, 98.2%
- CCOc1ccc(S(=O)(=O)n2nnc3ccccc32)cc1C(C)C — higher, 102%
- COC(=O)c1c(-c2ccc(OC)cc2)oc2ccc(-c3cc(OC)c(OC)c(OC)c3)cc12 — lower, 81.5%
- O=C(NCCC1=CCCCC1)NC1CCCCC1 — higher, 105%
- CCC1CCCCN1C(=O)CSc1nnc(-c2ccc(Cl)s2)o1 (stereo not given) — higher, 98%
- O=C(NCc1ccco1)c1cc2n(n1)C(C(F)(F)F)CC(c1ccc(F)cc1)N2 (stereo not given) — higher, 92.2%
- O=C(CN1CCN(c2ccccn2)CC1)Nc1ccc(Cl)c(C(F)(F)F)c1 — higher, 95.8%
- N#Cc1ccc(NC(=O)COC(=O)C2=COCCO2)cc1 — higher, 109%
- COc1cc2c(cc1OC)C(c1ccccc1)CC2=O (stereo not given) — lower, 85.2%
- Cc1ccccc1Cn1cc(NC(=O)CSc2nc3c(c(C(F)(F)F)n2)CCc2ccccc2-3)cn1 — higher, 90.7%
- CCO[C@H]1OC(C(=O)NCc2nc3ccccc3[nH]2)=C[C@@H](c2cn(C(C)=O)c3ccccc23)[C@@H]1CCCO — lower, 81.8%
- CCCc1c(C)nc2c(OC)cccc2c1SCC(=O)O — higher, 107%
- O=C(O/N=C\c1ccc(N2CCCCC2)c([N+](=O)[O-])c1)c1c(F)cccc1F — higher, 95.2%
- c1ccc2c(c1)Cn1nc(Cc3nc4c(s3)CCCC4)nc1-2 — higher, 108%
- COc1ccc2nc(NC(=O)NC3CCCCC3)sc2c1 — higher, 92.6%
- CC(=O)c1ccc(N2CCN(c3ncc(C(F)(F)F)cc3Cl)CC2)cc1 — lower, 81.7%
- O=C(Nc1ccc(Cl)cc1F)c1cccc2ccccc12 — higher, 95.1%
- CCc1ccccc1NC(=O)CNC(=O)c1cc(C2CC2)nn1-c1ccccc1 — higher, 93.1%
- O=C(NCc1ccc2c(c1)OCO2)Nc1ccc2ccccc2c1 — the same, 86.2%
- CCN(CC)C(=O)CSc1nnc2nnc3cc(OC)ccc3n12 — higher, 102%
- CN1C/C(=N\S(=O)(=O)c2ccccc2)N(C)C1=O — higher, 92.3%
- Cn1cccc1/C=C1/C(=O)NC(=O)N(Cc2ccc(F)cc2)C1=O — higher, 92.6%
- COCCNC(=S)N/N=C1\CC(C)CC(C)(C)C1 (stereo not given) — higher, 94.2%
- CC(=O)Nc1cccc(-n2nnc(SCC(=O)Nc3ccc(F)c(Cl)c3)n2)c1 — higher, 91.8%
- COC(=O)CN1C(CN2CCOCC2)=Nc2ccc(Br)cc2C1c1ccccc1 (stereo not given) — higher, 89.5%
- CSc1ccc(/C=C/C(=O)Nc2ccccc2)cc1 — higher, 92.7%
- CCOc1ccc(N2C(=O)CC(N)C2=O)cc1 (stereo not given) — higher, 101%
- O=C(NC1CCCCCCC1)c1ccc(Br)cc1 — higher, 97%
- CCCC(C)NC(=O)c1ccc(OCc2ccc(Cl)cc2)c(OC)c1 (stereo not given) — lower, 80%
- Cc1ccc(C)c(N2CCN(C3CCCC(C)C3)CC2)c1 (stereo not given) — higher, 95.6%
- O=C(Nc1ccc(Cl)cc1)C1CC2CCCC(C1)C2=O (stereo not given) — higher, 101%
- Cc1ccc(NC(=O)CSc2n[nH]c(-c3ccco3)n2)cc1 — higher, 95.4%
- CCCC(C(=O)N1CCOCC1)N1C(=O)C2C3C=CC(C3)C2C1=O (stereo not given) — higher, 107%
- Cc1ccc(C(=O)Nc2c(C)cc(C)c3cccnc23)cc1 — higher, 92.3%
- Cc1c(C(=O)c2ccccc2)oc2ccc3ccccc3c12 — higher, 101%
- COCCOC(=O)c1c(C)oc2ccc(OC(=O)c3c(OC)cccc3OC)cc12 — lower, 80.5%
- COc1ccc(-c2c(-c3ccsc3)oc3ccc(N4CCOCC4)cc23)cc1 — lower, 84.5%
- Cc1nn(C)c(C)c1C1C(C#N)=C(N)OC2=C1C(=O)CCC2 (stereo not given) — higher, 106%
- Cc1cccnc1NC(=O)c1cc2ccccc2oc1=O — higher, 86.4%
- CNc1ccccc1NC(=O)C1CCCN1C(=O)OCc1ccccc1 (stereo not given) — higher, 101%
- Cc1ccc(C)c(NC(=O)C2Cc3ccccc3CN2C(=O)OCc2ccccc2)c1 (stereo not given) — higher, 107%
- O=C(NC(=S)N1CCOCC1)c1ccc([N+](=O)[O-])cc1 — higher, 107%
- NC(=O)CN1C(=O)C(O)(CC(=O)/C=C\C=C\c2ccccc2)c2ccccc21 (stereo not given) — higher, 105%
- C=CCC(Nc1ccccc1)C12C=CC(O1)C(C(=O)OC)=C2C(=O)OC (stereo not given) — higher, 106%
- COc1ccc2ccccc2c1/C=N/NC(=O)c1cccc(C)c1 — lower, 80.4%
- COc1cc(C(=O)N/N=C/c2ccc(OC(=O)c3cccc(C)c3)cc2)ccc1O — higher, 97%
- Cc1ccccc1NC(=O)/C(C#N)=C\c1cc(C)n(-c2ccc(C(=O)O)cc2)c1C — higher, 86.8%

— PubChem BioAssay AID434958 (Southern Research Specialized Biocontainment Screening …, 2010)
